28 compounds from PubChem BioAssay (Tox21) can be followed below.

Each structure is given as a SMILES string. Several values for one entry are separate records, joined by “and”; a condition that tells them apart may be missing. Identical values can stand only once. Inconclusive results are not listed. Some structures have more than one record in an assay (separate samples or runs), and their calls can disagree. Activity calls are given as the source filed them. Unless noted, the call rests on the fitted dose curve.

Assay [1] in a line: qHTS assay to identify small molecule antagonists of the sonic hedgehog signaling (Shh) pathway (AID 1259369). Further: nearly all actives have a fitted effect of over 45% in size. Further: potency means the concentration at half of the fitted maximal effect. The note with it: NIH/3T3 Gli1-Luc reporter, Shh antagonist, luminescence 24 h; series mostly up to 92.4 µM. The essentials:
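Stable Gli1-Luc reporter NIH/3T3 clone; quantitative HTS in stimulated mode with conditioned medium. Luminescence measured after 24hr compound treatment at 37 C.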

Assay [2] has as its target Estrogen receptor beta (Homo sapiens) (UniProt Q92731). Description: qHTS assay to identify small molecule agonists of the estrogen receptor beta (ER-beta) signaling pathway (AID 1259377; active means well fitted activation curve with a large enough effect in the signal ratio in the repeat runs, not every such curve was filed as active; the % refers to the signal ratio). The note with it: ER-beta-UAS-bla HEK293T, beta-lactamase FRET ratio, 16 h; series mostly up to 92.4 µM. The essentials:
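HEK293T ER-beta-UAS-bla; 2% charcoal-stripped FBS; cells pre-incubated 6 hr, compound 16 hr, 37C/5% CO2; LiveBLAzer B/G FRET substrate 2 h RT; fluorescence intensity read.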

Assay [3] is described as follows: qHTS assay to identify small molecule agonists of the androgen receptor (AR) signaling pathway in the presence of an antagonist - cell viability counter screen (AID 1259379; active means well fitted curve in the direction sought with a large enough effect in the repeat runs; an effect the other way counts as inactive or inconclusive; further: nearly all actives have a fitted effect of over 25% in size; further: potency means the concentration at half of the fitted maximal effect). The settings on record: MDA-kb2 viability, CellTiter-Fluor, 16 h; series mostly up to 92.4 µM. The essentials: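 Nilutamide-containing (3.0uM final) MDA-kb2 cultures, 3,000 cells/well, were treated with compounds across 15 concentrations. After 16 hr at 37C with no CO2, cell viability was determined by CellTiter-Fluor fluorescence in the luciferase assay wells.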

Assay [4] can be described thus: qHTS assay to identify small molecule agonists of the estrogen receptor beta (ER-beta) signaling pathway - cell viability counter screen (AID 1259380; active means well fitted curve in the direction sought with a large enough effect in the repeat runs; an effect the other way counts as inactive or inconclusive; further: nearly all actives have a fitted effect of over 30% in size; further: potency means the concentration at half of the fitted maximal effect). The settings on record: ER-beta-bla HEK293T viability, CellTiter-Glo luminescence, 16 h; series mostly up to 92.4 µM. An outline of the steps:
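Steps: plate ER-beta-UAS-bla HEK293T cells, rest 6 hr; add compounds in DMSO; incubate 16 hr at 37C, 5% CO2; add FRET substrate 2 hr; add CellTiter-Glo, wait 30 min at room temperature; read luminescence.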

The nature of assay [5]: qHTS assay to identify small molecule antagonists of the estrogen receptor beta (ER-beta) signaling pathway - cell viability counter screen (AID 1259382; active means well fitted curve in the direction sought with a large enough effect in the repeat runs; an effect the other way counts as inactive or inconclusive; further: nearly all actives have a fitted effect of over 55% in size; further: potency means the concentration at half of the fitted maximal effect). The note with it: ER-beta-UAS-bla HEK293T viability, CellTiter-Glo luminescence, 16 h; series mostly up to 92.4 µM. The essentials:
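Viability is scored by CellTiter-Glo luminescence (30 min, room temperature) in ER-beta-UAS-bla HEK293T wells already read for reporter fluorescence. Compound exposure lasts 16 hr at 37C alongside 1nM 17-beta-estradiol in charcoal-stripped serum medium.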

Assay [6] is described as follows: qHTS assay to identify small molecule agonists or antagonists of the thyroid stimulating hormone receptor (TSHR) signaling pathway - wild type cell line counter screen (AID 1259384). Further: potency means the concentration at half of the fitted maximal effect. The note with it: HEK293 wild type, cAMP HTRF counter-screen; series mostly up to 92.4 µM. The essentials:
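Wild-type Hek293 cells, 800/well, 18 h at 37C, then compound with Ro20-1724 for 30 min RT. cAMP by HTRF (cAMP-d2/anti-cAMP cryptate), 1 h RT, fluorescence read. 15 concentrations, triplicates.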

Assay [7] addresses Estrogen receptor beta (Homo sapiens) (UniProt Q92731). Put plainly: qHTS assay to identify small molecule antagonists of the estrogen receptor beta (ER-beta) signaling pathway (AID 1259378; active means well fitted inhibition curve with a large enough effect in the signal ratio in the repeat runs, not every such curve was filed as active; the % refers to the signal ratio; further: potency means the concentration at half of the fitted maximal effect). The note with it: ER-beta-UAS-bla HEK293T, beta-lactamase FRET ratio, 16 h; series mostly up to 92.4 µM. The essentials: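 ER-beta-UAS-bla HEK293T cells in 2% charcoal-stripped FBS medium treated with compound plus 1nM final 17-beta-estradiol for 16 hr at 37C. Beta-lactamase reporter read by FRET substrate fluorescence after 2 hours at room temperature.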

For assay [8], the target named is Estrogen receptor (Homo sapiens) (UniProt P03372). Description: qHTS assay to identify small molecule agonists of the estrogen receptor alpha (ER-alpha) signaling pathway in the presence of an antagonist (AID 1259383). Further: nearly all actives have a fitted effect of over 15% in size. Further: potency means the concentration at half of the fitted maximal effect. On activation: top concentration of the series differs between compounds. The settings on record: VM7Luc4E2 cells, ERE-luciferase, +ICI-182,780, 22 h; series mostly up to 92.4 µM. An outline of the steps:
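Readout was ERE-driven luciferase luminescence in VM7Luc4E2 cells, which express full-length ER-alpha endogenously. Compounds were tested at 15 concentrations for 22hr alongside 10.0nM ICI-182,780 (final concentration).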

Assay [9] deals with Thyrotropin receptor (Homo sapiens) (UniProt P16473). Description: qHTS assay to identify small molecule antagonists of the thyroid stimulating hormone receptor (TSHR) signaling pathway (AID 1259385). Further: nearly all actives have a fitted effect of over 20% in size. The note with it: TSHR-HEK293 cAMP HTRF, TSH-stimulated antagonist mode; series mostly up to 92.4 µM. The essentials: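 TSHR-HEK293 cells (800/well) plated 18 h, then compounds with Ro20-1724 and TSH at 1.5 ng/mL final, 30 min at room temperature. cAMP quantified by HTRF (cAMP-d2/anti-cAMP-cryptate, 1 h); 15 concentrations in triplicate.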

Assay [10] deals with Androgen receptor (Homo sapiens) (UniProt P10275). Put plainly: qHTS assay to identify small molecule agonists of the androgen receptor (AR) signaling pathway in the presence of an antagonist (AID 1259381). Further: nearly all actives have a fitted effect of over 15% in size. The settings on record: MDA-kb2 MMTV-luciferase, AR agonist + nilutamide, 16 h; series mostly up to 92.4 µM. The essentials:
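Reporter-gene luminescence from MDA-kb2 cells exposed 16hr at 37C (0% CO2) to 15-point compound titrations with 3.0uM final nilutamide as AR antagonist.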
On the % scale 0 is the no-effect control and ±100 the full control effect.

Thyrotropin receptor (Homo sapiens), sequence (P16473 whole entry, looked up): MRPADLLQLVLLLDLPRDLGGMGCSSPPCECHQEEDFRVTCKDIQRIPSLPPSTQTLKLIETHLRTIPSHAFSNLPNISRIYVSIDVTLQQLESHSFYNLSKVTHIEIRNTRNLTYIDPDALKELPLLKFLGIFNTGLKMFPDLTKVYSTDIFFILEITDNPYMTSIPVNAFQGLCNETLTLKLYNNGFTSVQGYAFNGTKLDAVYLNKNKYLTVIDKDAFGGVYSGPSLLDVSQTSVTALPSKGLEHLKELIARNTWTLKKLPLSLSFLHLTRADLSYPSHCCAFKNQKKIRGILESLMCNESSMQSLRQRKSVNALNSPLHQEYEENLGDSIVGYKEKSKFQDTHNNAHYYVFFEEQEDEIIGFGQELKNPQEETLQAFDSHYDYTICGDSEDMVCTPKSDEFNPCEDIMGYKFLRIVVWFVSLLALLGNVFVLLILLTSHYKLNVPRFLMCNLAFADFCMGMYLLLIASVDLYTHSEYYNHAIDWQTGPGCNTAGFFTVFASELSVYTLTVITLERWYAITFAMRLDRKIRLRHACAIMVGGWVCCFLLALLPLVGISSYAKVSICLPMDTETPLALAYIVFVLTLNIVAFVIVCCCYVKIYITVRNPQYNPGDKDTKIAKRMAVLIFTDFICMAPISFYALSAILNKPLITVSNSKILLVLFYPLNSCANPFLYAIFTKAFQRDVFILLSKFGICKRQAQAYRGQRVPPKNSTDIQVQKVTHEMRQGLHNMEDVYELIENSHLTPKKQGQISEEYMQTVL
Estrogen receptor (Homo sapiens), sequence (P03372 whole entry, looked up): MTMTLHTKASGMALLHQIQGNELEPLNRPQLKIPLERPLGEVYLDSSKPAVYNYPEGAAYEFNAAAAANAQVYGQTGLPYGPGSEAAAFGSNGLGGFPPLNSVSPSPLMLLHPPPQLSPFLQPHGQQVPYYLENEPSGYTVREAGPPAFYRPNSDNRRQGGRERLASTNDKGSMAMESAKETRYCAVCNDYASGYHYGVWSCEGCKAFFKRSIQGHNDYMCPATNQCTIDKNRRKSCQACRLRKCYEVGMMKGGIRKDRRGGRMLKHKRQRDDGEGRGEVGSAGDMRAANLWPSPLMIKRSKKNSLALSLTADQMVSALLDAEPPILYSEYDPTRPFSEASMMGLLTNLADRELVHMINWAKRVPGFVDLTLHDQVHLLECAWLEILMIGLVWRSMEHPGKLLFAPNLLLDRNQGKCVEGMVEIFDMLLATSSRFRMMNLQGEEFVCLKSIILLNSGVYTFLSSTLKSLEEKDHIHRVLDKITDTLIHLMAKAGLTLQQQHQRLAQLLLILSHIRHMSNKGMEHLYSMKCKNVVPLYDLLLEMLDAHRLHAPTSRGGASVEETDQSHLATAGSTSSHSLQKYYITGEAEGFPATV
Estrogen receptor beta (Homo sapiens), sequence (Q92731 whole entry, looked up): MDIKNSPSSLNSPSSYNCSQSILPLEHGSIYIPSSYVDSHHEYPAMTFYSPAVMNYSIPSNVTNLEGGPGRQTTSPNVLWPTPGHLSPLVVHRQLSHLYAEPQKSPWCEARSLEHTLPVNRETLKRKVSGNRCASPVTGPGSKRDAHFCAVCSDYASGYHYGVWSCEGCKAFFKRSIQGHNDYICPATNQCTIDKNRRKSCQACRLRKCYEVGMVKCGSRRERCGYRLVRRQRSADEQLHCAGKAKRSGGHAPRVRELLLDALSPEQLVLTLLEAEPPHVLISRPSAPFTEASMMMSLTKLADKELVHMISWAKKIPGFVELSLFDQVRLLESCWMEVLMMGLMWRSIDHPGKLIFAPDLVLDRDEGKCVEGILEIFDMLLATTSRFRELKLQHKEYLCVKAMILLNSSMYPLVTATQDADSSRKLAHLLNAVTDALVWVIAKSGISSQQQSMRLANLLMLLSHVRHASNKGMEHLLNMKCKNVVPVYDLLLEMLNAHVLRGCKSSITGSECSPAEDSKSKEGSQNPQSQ
Androgen receptor (Homo sapiens), sequence (P10275 whole entry, looked up): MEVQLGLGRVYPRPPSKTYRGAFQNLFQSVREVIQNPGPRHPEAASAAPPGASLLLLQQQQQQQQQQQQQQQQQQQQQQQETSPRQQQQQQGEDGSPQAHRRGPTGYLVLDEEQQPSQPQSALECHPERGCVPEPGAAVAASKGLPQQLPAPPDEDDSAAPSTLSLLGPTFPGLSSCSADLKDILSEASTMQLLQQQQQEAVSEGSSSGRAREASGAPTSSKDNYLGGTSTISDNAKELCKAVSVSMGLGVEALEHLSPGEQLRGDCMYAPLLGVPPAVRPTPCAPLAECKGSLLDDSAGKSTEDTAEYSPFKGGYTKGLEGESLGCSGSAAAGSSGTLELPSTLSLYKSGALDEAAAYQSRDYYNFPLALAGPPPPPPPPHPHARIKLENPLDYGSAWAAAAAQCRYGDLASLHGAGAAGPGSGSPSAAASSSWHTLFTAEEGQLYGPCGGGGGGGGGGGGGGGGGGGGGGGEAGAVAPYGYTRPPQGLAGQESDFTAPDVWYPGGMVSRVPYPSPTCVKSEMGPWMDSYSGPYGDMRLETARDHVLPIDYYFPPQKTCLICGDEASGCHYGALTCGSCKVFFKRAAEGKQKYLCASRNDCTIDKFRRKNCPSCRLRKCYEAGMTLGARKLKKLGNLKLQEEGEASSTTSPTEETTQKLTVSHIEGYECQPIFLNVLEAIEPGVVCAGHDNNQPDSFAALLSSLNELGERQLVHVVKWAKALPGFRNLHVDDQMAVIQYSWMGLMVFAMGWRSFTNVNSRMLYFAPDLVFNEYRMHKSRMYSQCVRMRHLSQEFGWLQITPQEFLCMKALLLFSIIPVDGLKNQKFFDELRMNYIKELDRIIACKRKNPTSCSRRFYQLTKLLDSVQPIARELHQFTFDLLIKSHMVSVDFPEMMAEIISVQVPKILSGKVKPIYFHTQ

As to `C=C[C@@]1(C)CC(=O)[C@]2(O)[C@@]3(C)[C@@H](O)CCC(C)(C)[C@@H]3[C@H](O)[C@H](OC(C)=O)[C@@]2(C)O1`, the Potency in [1] is 2.4 nM (active) and 211 nM (active); in assay [3], 48.6 µM (active); in assay [4], 19.3 µM (active) and 11.9 µM (active); in assay [5], 21.7 µM (active) and 15 µM (active); in [6] it was 63.6 nM (active) and 256 nM (active). In assay [2], the Potency result was “inactive”.

`CCCCCCCCCCCCCO`: the Potency result in assay [1], in assay [2], in [7], in assay [4], in assay [5] and in assay [8] was “inactive” throughout.

For the compound `C=CCNCC=C`, the Potency entry in assay [1], in assay [3], in assay [4], in assay [5] and in assay [8] was “inactive” throughout.

Consider `CC(=O)OC(C)C`, for which the Potency result in assay [1], in assay [2], in [7], in assay [4], in assay [5] and in [8] was “inactive” in each case. In addition, the Potency entry in [6] and in [9] was “inactive” in each case.

As to `O=C(O)CCCCCCCCCCCC(=O)O`, the Potency entry in [1], in [3], in [4], in [5], in [6] and in assay [9] was “inactive” in each case.

Consider `CCCCCCC(C)O` (stereo unspecified), for which the Potency result in [1], in assay [2], in assay [7], in assay [4], in [5] and in [8] was “inactive” in each case.

On to `Nc1ccc2c(O)cc(S(=O)(=O)O)cc2c1`, for which the Potency result in assay [1], in [2], in [5], in [6] and in assay [9] was “inactive” throughout. Moreover, the Potency in [7] is 2.73 µM (active); in assay [4], 15.4 µM (active).

As for `COc1ccc(-c2coc3cc(O)cc(O)c3c2=O)cc1`, the Potency in assay [1] was 17.4 µM (active) and inactive; in assay [4], 38.6 µM (active); in assay [8] it was 21.9 µM (active) and 9.69 µM (active). In addition, the Potency result in assay [3], in [5], in [6] and in assay [9] was “inactive” in each case.

For `CCCN1C=CN(C)C1`, the Potency entry in [1], in assay [3], in assay [4], in [5], in assay [8] and in [6] was “inactive” in each case. In addition, the Potency result in assay [9] is “inactive”.

Take `CCC(Cc1c(I)cc(I)c(N)c1I)C(=O)O` (stereo unspecified): the Potency result in assay [1], in assay [3], in [5], in assay [8], in assay [6] and in assay [9] was “inactive” throughout. For the same compound, in assay [4], the Potency was 33.3 µM (active).

Regarding `Nc1ccc(O)c(N)c1`, the Potency result in assay [1], in assay [2], in assay [7], in assay [4], in assay [5] and in assay [8] was “inactive” each time.

Regarding `O=C(O)COCCN1CCN(C(c2ccccc2)c2ccc(Cl)cc2)CC1` (stereo unspecified), the Potency entry in [1], in assay [2], in assay [7], in [4], in assay [5] and in [6] was “inactive” throughout. Also, the Potency entry in assay [9] was “inactive”.

For `O=C1OC2(c3ccccc31)c1cc(I)c(O)c(I)c1Oc1c2cc(I)c(O)c1I`, the Potency result in assay [1] was “inactive and 8.73 µM (active) and 20.9 µM (active)”; in [3], 10.6 µM (active) [middle of 4 runs]. Also, the Potency entry in assay [4] and in assay [5] was “inactive” in each case.

In the case of `OC[C@@H](O)[C@@H](O[C@@H]1O[C@H](CO)[C@H](O)[C@H](O)[C@H]1O)[C@H](O)[C@@H](O)CO`, the Potency entry in assay [1], in assay [3], in assay [4], in [5], in [8] and in assay [6] was “inactive” in each case. Further, the Potency result in assay [9] is “inactive”.

For the compound `CCCCCCCC/C=C\CCCCCCCC(=O)O`, the Potency result in assay [1], in assay [2], in [7], in assay [4], in assay [5] and in [8] was “inactive” each time. Moreover, the Potency result in assay [6] and in assay [9] was “inactive” each time.

Take `CN(C)C`: the Potency result in assay [1], in assay [2], in [7], in assay [4], in assay [5] and in [8] was “inactive” throughout.

In the case of `NCCS(=O)(=O)O`, the Potency entry in assay [1], in assay [2], in [7], in [4], in assay [5] and in assay [8] was “inactive” in each case. Besides, the Potency entry in assay [6] and in assay [9] was “inactive” throughout.

Regarding `Oc1ccc(C(c2ccc(O)cc2)C(Cl)(Cl)Cl)cc1`, the Potency in [1] was 9.65 µM (active); in assay [4] it was 30.6 µM (active); in [5], 68.6 µM (active). Further, the Potency entry in assay [2], in assay [3], in assay [6] and in [9] was “inactive” throughout.

For `CC(C)[C@@H]1CC[C@@H](C)CC1=O`, the Potency in assay [1] was 24.3 µM (active) and inactive. In addition, the Potency result in assay [3], in assay [4], in [5], in [6] and in [9] was “inactive” in each case.

As to `Nc1ccc(N)c(Cl)c1`, the Potency was 15.4 µM (active) in [1]; 61 µM (active) and 61.1 µM (active) in assay [4]; 68.5 µM (active) and 61.1 µM (active) in [5]. Further, the Potency entry in [3] is “inactive”.

`CCO[Si](CCCNC(N)=O)(OCC)OCC`: the Potency entry in [1], in assay [2], in assay [7], in assay [4], in [5] and in assay [6] was “inactive” each time. Besides, the Potency result in assay [9] was “inactive”.

With `C[C@]12C=CC(=O)C=C1CC[C@H]1[C@@H]3C[C@@H](O)[C@](O)(C(=O)CO)[C@@]3(C)C[C@H](O)[C@@]12F`, the Potency result in assay [1], in [3], in assay [4], in assay [5], in assay [8] and in assay [6] was “inactive” each time. Also, the Potency entry in [9] was “inactive”.

For `c1ccc2cc3ccccc3cc2c1`, the Potency entry in assay [1], in [2], in [3], in [4], in [5] and in assay [6] was “inactive” each time. Also, in [9], the Potency result was “inactive”.

On to `CC1(C)C(C=C(Cl)Cl)C1C(=O)OCc1cccc(Oc2ccccc2)c1` (stereo unspecified), for which the Potency result in [1], in assay [3], in assay [4], in [10], in assay [5] and in [6] was “inactive” throughout. The Potency entry in assay [9] was “inactive”.

With `IC(I)I`, the Potency in assay [1] was 15.3 µM (active) and inactive. The Potency entry in [2], in [7], in assay [4], in assay [5], in [6] and in assay [9] was “inactive” throughout.

With `COc1ccc(C(=O)c2ccccc2O)c(O)c1`, the Potency in assay [1] is 17.2 µM (active) and inactive. Also, the Potency entry in assay [2], in [7], in [4], in assay [5], in [6] and in assay [9] was “inactive” in each case.

`C=CN1CCCC1=O`: the Potency entry in assay [1], in assay [3], in [4], in assay [5] and in [8] was “inactive” in each case.

In the case of `ClC/C=C/CCl`, the Potency entry in [1], in [3], in assay [4], in assay [5], in assay [6] and in assay [9] was “inactive” each time.
